Results as given in PubChem BioAssay.
Active and inactive are the calls of the source. Rule as the data show it: active = nuclear beta-catenin stimulation mostly above about 4.2% (no sharp cut-off); inactive = mostly below about 10%.

Assay: Wnt pathway potentiators raising nuclear beta-catenin – imaging, WNT3A-conditioned medium, mouse C2C12, NPC library, primary screen (AID 1117326); also: reference of the scale not given here
Settings: at 10 µM, stronger effect = higher value

Nuclear beta-catenin stimulation, active:
COC(=O)Nc1nc2ccc(C(=O)C3CC3)cc2[nH]1 41.8%

Nuclear beta-catenin stimulation, inactive:
Oc1ccc(C(O)CNCCCCCCNCC(O)c2ccc(O)c(O)c2)cc1O (centres undefined) -0.7%, CC(=O)OC[C@H]1O[C@@H](OC(C)=O)[C@H](OC(C)=O)[C@@H]1OC(C)=O -0.3%, Cc1ccccc1N=Nc1ccc(N=Nc2c(O)ccc3ccccc23)c(C)c1 4.6%, Nc1ccc(C(=O)OCC(O)CO)cc1 (centres undefined) 3.1%, NNc1nnc(NN)c2ccccc12 3.3%, Cc1ncc(CO)c(C=O)c1O -0.2%, CCOC(=O)c1cc(=O)c2c(OCC(COc3cccc4oc(C(=O)OCC)cc(=O)c34)OC(=O)[C@@H](N)CCCCN)cccc2o1 0.5%, CN(C)[C@@H]1C(=O)C(C(=O)NCN2CCCC2)=C(O)[C@@]2(O)C(=O)C3=C(O)c4c(O)cccc4[C@@](C)(O)C3C[C@@H]12 (some centres undefined) 3.5%, Nc1nc(=O)n([C@@H]2O[C@H](CO)[C@@H](O)[C@@H]2F)cc1I 8%, OCC(O)CS (centres undefined) -0.5%, Nc1ccc(/C=C/c2ccc(N)cc2S(=O)(=O)O)c(S(=O)(=O)O)c1 0.5%, CC(=O)Nc1ccn(C2COC(COC(=O)c3ccccc3)O2)c(=O)n1 (centres undefined) 8.2%, COC1=C(OC)C(=O)C(CC=C(C)CCC=C(C)CCC=C(C)CCC=C(C)CCC=C(C)CCC=C(C)CCC=C(C)CCC=C(C)CCC=C(C)CCC=C(C)C)=C(C)C1=O 0.8%, NC[C@H]1O[C@H](O[C@H]2[C@@H](O)[C@@H](O[C@H]3O[C@H](CO)[C@@H](O)[C@H](N)[C@@H]3O)[C@H](N)C[C@@H]2N)[C@H](N)C[C@H]1O 0.2%, Cc1ccc(O)c(-n2nc3ccccc3n2)c1 -0.7%, Nc1c(NC/C=C\COc2cc(CN3CCCCC3)ccn2)c(=O)c1=O 0.1%, CCCCNC(=O)NS(=O)(=O)c1ccc(N)cc1 1.6%, CC(=O)c1cc2ccccc2s1 2.1%, NS(=O)(=O)c1ccc(Cl)c(S(N)(=O)=O)c1 -2.3%, CC(C)Cc1ccc(CC(=O)O)cc1 -0.7%, NCC(=O)O 2.3%, CC12CCC(C[N+](C)(CCC[N+](C)(C)C)C1)C2(C)C (centres undefined) -0.5%, CN(C)C(=O)CNC(=O)Cc1ccccc1 -0.3%, Cc1cccc(N(C)C(=S)Oc2ccc3c(c2)CCC3)c1 0%, COc1cc2c(cc1OC)C(C(C(=O)N(CCc1ccc(OC)c(OC)c1OC)CCc1ccc(OC)c(OC)c1OC)c1ccccc1)=NCC2 (centres undefined) 4.4%, O=C1CCC(C(=O)O)N1 (centres undefined) -1.2%, O=Cc1ccc(O)c(O)c1O 1.4%, O=S(c1cc(Cl)cc(Cl)c1O)c1cc(Cl)cc(Cl)c1O -0.5%, CC(C)(C)c1cc(C=O)cc(C(C)(C)C)c1O 2%, CN(CC1(C)CCCO1)S(=O)(=O)c1ccc(Cl)c(S(N)(=O)=O)c1 (centres undefined) -0.8%, CCCCC(C)(O)CC=C[C@H]1[C@H](O)CC(=O)[C@H]1CCCCCCC(=O)OC (some centres undefined) -0.9%, C=CCOc1cc(Cl)ccc1C(=O)NCCN(CC)CC -0.4%, CC(=O)SCC(CC(=O)c1ccc(C)cc1)C(=O)O (centres undefined) 0.5%, CCCCNc1ccc(C(=O)OCCN(CC)CC)cc1 4%, C/C=C(/C(=C/C)c1ccc(OC(C)=O)cc1)c1ccc(OC(C)=O)cc1 18.1%, O=C(Nc1ccc(Oc2ccc(Cl)cc2)c(Cl)c1)c1cc(I)cc(I)c1O 6.2%, CC(=O)Nc1ccc(OC(=O)c2ccccc2OC(C)=O)cc1 0.6%, O=C(/C=C/c1ccccc1)OCc1ccccc1 1.3%
